Compounds with a hit are over-represented: about 4.7% of the library has one in this group of screens.
D1 antagonist – blocks dopamine activation of the human D1 receptor; activity change, negative = inhibition, % at 10 µM; AID 504652; 3.2% of 360,000 active; HEK293 TREx D1 cells, calcium flux, dopamine EC80; stronger effect = lower value; P21728; in the data active means activity change below about -30%; further: on the % scale 0 is the no-effect control and ±100 the full control effect
Target sequence (P21728 whole entry, looked up): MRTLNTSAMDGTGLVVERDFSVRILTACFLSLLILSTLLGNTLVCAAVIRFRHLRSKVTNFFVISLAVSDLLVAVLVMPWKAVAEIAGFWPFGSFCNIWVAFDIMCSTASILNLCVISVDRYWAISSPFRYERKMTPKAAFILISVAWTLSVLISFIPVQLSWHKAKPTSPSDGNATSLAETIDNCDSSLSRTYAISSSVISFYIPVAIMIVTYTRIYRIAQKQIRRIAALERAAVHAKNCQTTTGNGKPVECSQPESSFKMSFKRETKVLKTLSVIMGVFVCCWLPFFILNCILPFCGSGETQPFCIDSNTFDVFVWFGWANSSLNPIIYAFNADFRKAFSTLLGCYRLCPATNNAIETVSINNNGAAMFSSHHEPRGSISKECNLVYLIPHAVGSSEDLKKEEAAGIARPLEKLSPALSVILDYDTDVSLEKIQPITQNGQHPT
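HEK293 T-REx cells expressing inducible, force-coupled D1 receptor; no-wash Ca dye, 30–90 min RT. Cmpd → 180 s read at 1 Hz → EC80 DA → 180 s read.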
TRHR enhancer – allosterically enhances the human TRH receptor | enhancement, % at 2 µM | TRHR cells, fluo-8 calcium fluorescence, EC20 TRH enhancement | 0.66% of 360,000 active; in the data active means enhancement above about 30%; further: 0% is about no effect
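TRHR-expressing cells loaded with fluo-8 calcium dye were read kinetically (ex 480/em 530) during compound addition, then stimulated with an EC20 of TRH (10 nM final). Enhancement of the Gq-mediated intracellular calcium response was scored.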
TRHR ag – agonists of human TRH receptor | TRHR cells, calcium flux fluo-8, FDSS agonist mode | activation, % at 2 µM | 0.18% of 360,000 active | AID 493084; further: 0% is about no effect
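TRHR-expressing cells loaded with fluo-8 calcium dye; 23 nL library compound pin-transferred, kinetic FDSS fluorescence (Ex 480/Em 530) recorded about 180 s for agonist-induced calcium release, before a 10 nM TRH EC20 addition for potentiator mode.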
D1 potentiator – human D1 dopamine receptor positive modulation. HEK293 TREx D1 cells, calcium flux, dopamine EC20 potentiation. potentiation, % at 10 µM. 0.036% of 360,000 active. AID 504651; in the data active means potentiation above about 30%; further: 0% is about no effect
D1 ag – activates the human D1 dopamine receptor. HEK293 T-REx D1 cells, calcium flux, agonist mode. activation, % at 2 µM. 1% of 360,000 active. AID 504660; further: 0% is about no effect
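Tetracycline-induced HEK293 TREx D1 cells, force-coupled to calcium signalling, were dye-loaded with a no-wash calcium kit. Compound was pin-added after a 10 s baseline. Fluorescence was read kinetically at 1 cycle/s for 180 s, with calcium rises flagged as agonism.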
* marks the source's active call; other numbers are inactive results; ! = not active in a repeat. Unless noted, no stated cut-off is given here; in the data, active means activation above about 30%; inactive means the rest.

What do the screens show for `Cc1cc(C(=O)Nc2ccc(C)c(S(=O)(=O)N3CCOCC3)c2)c(C)o1`?
D1 antagonist: 0; TRHR enhancer: 1; TRHR ag: 0; D1 potentiator: -2; D1 ag: -1

What do the screens show for `COc1ccc(CC2(CO)CCN(S(=O)(=O)c3sccc3C)CC2)cc1`?
D1 antagonist: -14; TRHR enhancer: -5; TRHR ag: 0; D1 potentiator: -6; D1 ag: 32*

How did CCOc1ccccc1N(C)S(=O)(=O)c1ccc2c(c1)CC(C)N2C(=O)C1CC1 (stereo not given) do in these assays?
D1 antagonist: -32*; TRHR enhancer: -4; TRHR ag: 0; D1 potentiator: -8; D1 ag: 20

How did O=C1CN(C(=O)Cc2ccccc2)C(c2ccc(F)cc2)c2cc(Br)ccc2N1 (stereo not given) do in these assays?
D1 antagonist: -48*; TRHR enhancer: 0; TRHR ag: 0; D1 potentiator: 4; D1 ag: 2

How did Cc1cc(Br)ccc1NC(=O)C1CSC2(C)CCC(=O)N12 (stereo not given) do in these assays?
D1 antagonist: 7; TRHR enhancer: 3; TRHR ag: -1; D1 potentiator: -3; D1 ag: 1

How did CC1=C(C)CC(C(=O)NCc2c(F)cccc2Cl)C(C(=O)O)C1 (stereo not given) do in these assays?
D1 antagonist: 4; TRHR enhancer: -9; TRHR ag: 2; D1 potentiator: 3; D1 ag: 2

Results for COc1ccccc1N1CCN(S(=O)(=O)c2ccc(-c3coc(C)n3)cc2)CC1 ?
D1 antagonist: -7; TRHR enhancer: -4; TRHR ag: 0; D1 potentiator: -3; D1 ag: 0

Results for O=C(O)CCCNS(=O)(=O)c1cccs1 ?
D1 antagonist: -58*; TRHR enhancer: 16; TRHR ag: 0; D1 potentiator: -7; D1 ag: 2

What do the screens show for `CCCCn1c(=N)n(CCOc2ccc(C)cc2)c2ccccc21`?
D1 antagonist: 32; TRHR enhancer: 1; TRHR ag: 0; D1 potentiator: -3; D1 ag: 50*

What do the screens show for `O=C(CSc1nc2c(cnn2-c2ccc(F)cc2)c(=O)[nH]1)Nc1ccc(Br)cc1`?
D1 antagonist: 0; TRHR enhancer: 16; TRHR ag: 0; D1 potentiator: 0; D1 ag: 0

How did Cc1cc(=O)oc(C)c1C(=O)OC(C(=O)c1ccccc1)c1ccccc1 (stereo not given) do in these assays?
D1 antagonist: -42*; TRHR enhancer: 0; TRHR ag: 0; D1 potentiator: -4; D1 ag: 1

What do the screens show for `COc1ccc(-c2ncc(CN3CCC(CO)(Cc4cccc(OC)c4)CC3)cn2)cc1`?
D1 antagonist: -1; TRHR enhancer: -2; TRHR ag: 1; D1 potentiator: 6; D1 ag: 39*

What do the screens show for `Cc1ccccc1/C=C/C1=NCCN1`?
D1 antagonist: -43*; TRHR enhancer: -5; TRHR ag: 2; D1 potentiator: -7; D1 ag: 0

How did CN1CCN(CC(O)(c2ccc(Cl)cc2)c2ccc(Cl)cc2)CC1 do in these assays?
D1 antagonist: -30*; TRHR enhancer: -1; TRHR ag: 2; D1 potentiator: -8; D1 ag: 24

Results for CCN(CC)S(=O)(=O)c1ccc(C(=O)NCCSc2c(-c3ccc(OC)cc3)[nH]c3ccccc23)cc1 ?
D1 antagonist: 0; TRHR enhancer: 1; TRHR ag: 0; D1 potentiator: -1; D1 ag: 5

Results for C=CCn1c(SCC(=O)NC(=O)NC2CCCC2)nnc1C1CCCCC1 ?
D1 antagonist: 8; TRHR enhancer: -1; TRHR ag: 0; D1 potentiator: -5; D1 ag: -2

What do the screens show for `Cc1cc(OCC(=O)OCC(=O)c2ccc[nH]2)ccc1Cl`?
D1 antagonist: -34*; TRHR enhancer: -7; TRHR ag: 0; D1 potentiator: -3; D1 ag: 10

How did CCOc1cc(CNCCSc2nnnn2-c2ccccc2)cc(Cl)c1OC do in these assays?
D1 antagonist: -2; TRHR enhancer: 6; TRHR ag: -2; D1 potentiator: 1; D1 ag: 40*

How did CCCCNc1sc(S(=O)(=O)CC)nc1S(=O)(=O)c1ccc(C)cc1 do in these assays?
D1 antagonist: 7; TRHR enhancer: -2; TRHR ag: -1; D1 potentiator: -2; D1 ag: 7

What do the screens show for `CCOC(=O)c1sc(NC(=O)Nc2cccc(Cl)c2)cc1C`?
D1 antagonist: -46*; TRHR enhancer: -5; TRHR ag: 1; D1 potentiator: -15; D1 ag: 9

Results for COc1cc2c(cc1OC)C(COc1ccc(C(C)C)cc1)NCC2 (stereo not given) ?
D1 antagonist: -27; TRHR enhancer: 11; TRHR ag: 3; D1 potentiator: -4; D1 ag: 41*

How did O=C(CN1CCC(n2nnc3cc(F)ccc32)CC1)NC1CCCCC1 do in these assays?
D1 antagonist: 2; TRHR enhancer: 1; TRHR ag: -1; D1 potentiator: -4; D1 ag: 1

What do the screens show for `O=[N+]([O-])c1ccc(C(O)C23CN4CN(CN(C4)C2)C3)cc1` (stereo not given)?
D1 antagonist: -2; TRHR enhancer: 40*; TRHR ag: 0; D1 potentiator: 1; D1 ag: 6

Results for CC1CCN(S(=O)(=O)c2cnc(Cl)c(Br)c2)CC1 ?
D1 antagonist: 3; TRHR enhancer: 4; TRHR ag: -1; D1 potentiator: -6; D1 ag: 56*

Results for COc1ccc(CCNC(=O)CSCc2nc(-c3cccc(C)c3)oc2C)cc1OC ?
D1 antagonist: -2; TRHR enhancer: 3; TRHR ag: 0; D1 potentiator: -3; D1 ag: 5

Results for COc1cccc(-n2c(SCC(=O)Nc3nnc(C)s3)nc3c([nH]c4ccccc43)c2=O)c1 ?
D1 antagonist: -12; TRHR enhancer: 4; TRHR ag: 0; D1 potentiator: -3; D1 ag: 0

How did CC(=O)N1CCN(C(=O)C2(NC(=O)Nc3cccc(F)c3)CCCCC2)CC1 do in these assays?
D1 antagonist: -8; TRHR enhancer: -5; TRHR ag: 1; D1 ag: 3

How did CCOC(=O)N1CCN(Cc2nc3cc(NC(=O)CC(C)C)ccc3n2CC)CC1 do in these assays?
D1 antagonist: -22; TRHR enhancer: 0; TRHR ag: -2; D1 potentiator: 1; D1 ag: 0

Results for Cc1cc(C(=O)C(C)OC(=O)c2ccc(NC(=O)CC#N)cc2)c(C)n1-c1ccc(OC(F)F)cc1 (stereo not given) ?
D1 antagonist: -23; TRHR enhancer: 9; TRHR ag: 1; D1 potentiator: 2; D1 ag: 7

Results for O=C(COc1ccccc1F)NC1CC(=O)N(c2ccc3c(c2)OCCO3)C1 (stereo not given) ?
TRHR enhancer: 6; TRHR ag: 0; D1 potentiator: -2; D1 ag: -2
